Bioassay records from PubChem.
Most compounds without a hit are left out; they make up all but 5.2% or so of the library.
PfM18AAP inh = blocks P. falciparum M18 aspartyl aminopeptidase | AID 1822 | actives 1.2% (n = 290,000) | recombinant PfM18AAP, H-Glu-NHMec fluorogenic cleavage | inhibition, % at 7.35 µM;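 active = inhibition above the campaign mean inhibition over all tested compounds plus 3 SD, cut at about 28% in these data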;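 also: 0% = plate median of test compound wells and 100% = 2 mM ZnCl2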
ALR inh = inhibitors of human sulfhydryl oxidase ALR; P55789; purified ALR, DTT oxidation, H2O2 HRP-luminol luminescence; inhibition, % (test concentration not listed); actives 3.8% (n = 290,000);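 active = mean replicate inhibition above about 79%, with every replicate also reaching it, limit read from the data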
NRP1-CendR mod = modulators of CendR peptide binding to human neuropilin-1; O14786; FAM-RPARPAR peptide binding to NRP-1, fluorescence polarization; inhibition, % at 25 µM; actives 0.85% (n = 360,000); AID 602438;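 active = inhibition or corrected inhibition above about 18%, plus a signal ratio from 0.5 to 1.5, limit read from the data, passing the limit was not always enough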
A3G deaminase = blocks human APOBEC3G single-stranded DNA deamination; Q9HC16; recombinant A3G, ssDNA deamination FAM/TAMRA fluorescence; inhibition, % at 20 µM; actives 0.28% (n = 330,000);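 active = inhibition of at least 40% at 20 µM, with no more than 30% in the related APOBEC3A deaminase screen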;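 also: plate controls were DMSO wells with A3G for no effect and wells lacking A3G enzyme for full effect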
CR mimetic SO = caloric restriction mimetics inhibiting age-related superoxide in yeast; AID 2690; superoxide response (% of plate mean), % at 10 µM; S. cerevisiae aged cells, superoxide DHE fluorescence; active compounds read low; actives 0.18% (n = 330,000);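 active = superoxide response under a set limit, about three screen SD below normal, cut at about 65% in these data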;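 also: yeast aged for seven days with compound at 30 °C before DHE staining; 100% = average MFI of all compound-treated wells on the plate with controls excluded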
APOBEC3A inh = blocks human APOBEC3A ssDNA deamination; P31941; recombinant A3A, FAM/TAMRA ssDNA deamination fluorescence; inhibition, % at 20 µM; actives 0.41% (n = 330,000);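 active = at least 40% inhibition at 20 µM here, with at most 30% in a related deaminase screen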;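 also: plate controls were A3A with DMSO for no effect and wells lacking A3A enzyme for full effect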
* hit, by the source's call; / = not tested or not shown.

SMILES	PfM18AAP inh	ALR inh	NRP1-CendR mod	A3G deaminase	CR mimetic SO	APOBEC3A inh
CC1=NNC(=O)/C1=C\c1cn(-c2ccccc2)nc1-c1cccs1	44.9*	-0.5	-4.8	-2.1	115.2	1.3
c1ccc(SCCc2ccncc2)cc1	0.5	-2.6	1.6	-6.9	105.0	-3.4
Cc1ccc(-c2csc(NC(=O)CN3CC(C)OC(C)C3)n2)cc1 (stereo not drawn)	0.0	98.2*	1.3	-0.1	104.5	-7.0
O=C(NCc1cccs1)c1ccc(Cl)c(S(=O)(=O)N2CCOCC2)c1	/	/	30.8*	/	/	/
COc1ccccc1/C=C/C(=O)OCC(=O)c1cc(C)n(C)c1C	/	3.7	-10.8	0.7	91.1	0.7
Cc1ccc(N2CCN(C(=O)N3CCCC3)CC2)cc1Cl	-0.7	98.5*	-9.3	-3.9	87.4	-0.4
CCCN(CCC)CCNC(=O)CS(=O)Cc1nc(-c2ccc(C)cc2)oc1C (stereo not drawn)	2.2	98.3*	4.2	-10.9	88.8	-2.7
COc1ccc([C@H]2CC(=O)C=C(c3ccccc3C(F)(F)F)C2)cc1	/	-0.5	28.7*	-1.0	107.6	1.8
COCCSc1ccccc1C(=O)Nc1ccc([N+](=O)[O-])cc1OC	1.7	-25.3	5.9	30.8	113.7	1.9
COC(=O)Nc1ccc(S(=O)(=O)N2CCC(C(=O)N(C)C3CCCCC3)CC2)cc1	2.1	92.2*	-12.7	-4.2	100.5	-4.0
COc1cc(O)c(C(CCN2CCN(c3ccccc3)CC2)c2ccc3c(c2)OCO3)c(OC)c1 (stereo not drawn)	/	-10.9	12.1	-16.4	97.9	-6.0
Cc1cc(C)n2[nH]c(=O)cc2n1	/	/	3.9	/	/	/
CCOC(=O)c1c(-c2cccc(C)c2)csc1NC(=O)C1CC=CCC1C(=O)O (stereo not drawn)	-15.8	98.1*	5.3	-4.5	102.8	-2.1
Cc1nc(N2CCN(C)CC2)c2c(C)c(C(=O)Nc3ccc(C)c(F)c3)sc2n1	-9.5	96.1*	1.3	-7.3	89.7	-1.2
CCOC(=O)C1CCCN(S(=O)(=O)Cc2ccccc2Cl)C1 (stereo not drawn)	2.5	-0.2	-1.8	-8.3	94.9	-3.6
O=c1c2ccccc2nc2n1C(CSc1ccc(F)cc1)CS2 (stereo not drawn)	0.3	-2.8	28.9*	-9.1	103.2	0.2
O=C(c1ccc(F)cc1)C(CN1CCOCC1)c1ccccc1 (stereo not drawn)	0.3	7.4	27.4*	-3.8	87.4	-3.8
Cc1cccc(Nc2nc(N)nc(CCl)n2)c1C	18.1	90.6*	10.4	-5.5	121.6	-3.6
CC(C)(C)c1ccc(-n2ncc3c2CCCC3NC(=O)CCN2CCCO2)cc1 (stereo not drawn)	-2.4	-6.2	-0.7	1.1	91.6	2.3
O=c1[nH]c(N/N=C\c2ccc3c(c2)OCO3)nc2ccccc12	1.4	4.6	2.6	-4.8	82.2	1.2
COc1cc(C(=O)N(Cc2cc3cc(C)ccc3[nH]c2=O)CC2CCCO2)cc(OC)c1OC (stereo not drawn)	-5.1	-0.8	4.2	-1.4	106.4	-0.7
Cc1cc(Nc2ccc(N3CCC(C)CC3)cc2)n2ncnc2n1	8.6	90.2*	-0.3	-2.4	94.7	-3.1
O=C(CSc1ncnc2nc[nH]c12)c1ccc(Cl)cc1	10.6	86.8*	-13.4	-11.9	101.6	-2.8
COc1cc(C(=O)OCCN2CCOCC2)ccc1O	4.4	96.4*	2.1	4.5	114.0	1.9
O=C(C(=O)N1CCCC1)c1c[nH]c2ccccc12	3.6	-0.5	-14.5	-3.2	101.3	0.2
SMILES	PfM18AAP inh	ALR inh	NRP1-CendR mod	A3G deaminase	CR mimetic SO	APOBEC3A inh
COc1cccc(NC(=O)CN(C)C(=O)C23CC4CC(CC(Cl)(C4)C2)C3)c1	/	-1.4	32.8*	-6.7	109.0	-2.2
COc1ccccc1NC(=O)C(C)OC(=O)/C=C/c1ccc2ccccc2n1 (stereo not drawn)	/	94.3*	1.6	3.9	103.5	-2.5
CCOc1cc(NC(=S)Nc2ccc(Cl)cc2)c(OCC)cc1NC(C)=O	31.0*	-13.5	4.4	-10.7	125.5	-0.4
CCCCCN(C(=O)CCC(=O)OCC(=O)c1c(C)cc(C)cc1C)c1c(N)n(CCCC)c(=O)[nH]c1=O	/	-0.6	2.1	-8.8	95.2	2.0
CC(C)(C)OC(=O)N1CCC(NC(=O)c2nc[nH]c2C(=O)N2CCc3ccccc3C2)CC1	/	3.3	30.0*	-8.3	115.5	-5.9
O=C(O)CC12CC3CC(C1)CC(n1ncc(NCc4ccccc4)c(Cl)c1=O)(C3)C2	-1.5	-3.9	7.0	-6.4	116.3	-5.5
Cc1cc2n(n1)C(c1ccc3c(c1)OCO3)Nc1c(C)cccc1-2 (stereo not drawn)	-9.2	98.1*	-2.8	-7.6	125.7	-1.7
CCn1c(Oc2ccccc2F)nc2c1c(=O)n(C)c(=O)n2C	1.3	/	-10.8	-3.0	103.2	-2.8
COc1ccccc1-c1cn(-c2ccccc2)c(=S)[nH]1	12.8	/	-3.9	-9.5	102.3	-8.0
CNNC(=S)Nc1cccc(C(F)(F)F)c1	29.2*	3.0	1.7	-6.8	89.9	-3.9
CCOc1ccc(S(=O)(=O)N2CCN(C(=O)Cc3ccc(S(=O)(=O)N4CCOCC4)s3)CC2)cc1	/	-2.2	-25.5	-10.3	111.5	-3.7
Nc1c(Cl)ncnc1N/N=C/c1cccnc1	8.1	39.7	7.3	0.8	72.0	3.7
COc1ccccc1N1CCN(/N=C/c2ccc(O)c(O)c2)CC1	62.9*	99.6*	/	7.7	94.1	-5.1
CC(=O)N1c2ccc(S(=O)(=O)N3CCC(C(=O)Nc4cc(C)cc(C)c4)CC3)cc2CC1C (stereo not drawn)	3.2	-1.4	5.9	9.0	77.6	3.1
COc1cc(/C=N/n2cnnc2)ccc1OC(=O)c1ccncc1	6.1	98.2*	7.5	-1.3	106.4	18.5
COc1ccc(C(C)=O)cc1OCc1ccccc1	/	/	0.3	/	/	/
Cc1cccc(S(=O)(=O)NC(=O)C2(C)CCN2C(=O)Cc2ccccc2)c1 (stereo not drawn)	/	/	0.7	/	/	/
O=C1OCC(CO)(CO)N=C1NNc1ccccc1Cl	6.7	99.4*	9.7	-9.6	117.8	-4.7
COc1cc(/C=N/Nc2ccccc2)ccc1O	19.1	99.4*	-4.3	-4.8	97.9	-0.7
O=C(Nc1ccc(Cl)c(C(F)(F)F)c1)[C@@H]1CC=C[C@@H]2CCN(C3CC3)C(=O)[C@@H]21	/	/	24.3*	-2.9	99.8	-3.2
COc1cccc(-c2cc(N3CCN(C(=O)c4ccoc4)CC3)n3nc(-c4cccc(Cl)c4)cc3n2)c1	/	/	-14.3	/	/	/
CN(C)NC1=CC(=[N+]2CCCC2)CC(C)(C)C1	1.4	25.5	-5.0	0.0	98.0	19.1
COc1ccccc1N(CC(=O)NC(C)(C)C)C(=O)c1ccc(Cl)nc1	-5.7	-18.9	-9.7	7.7	95.9	5.2
CN(C)c1ccc(C=C2C=CC=C2)cc1	/	/	-8.1	/	/	/
CC(C)CNC(=O)Nc1ccccc1F	-1.7	-0.8	-3.2	-3.2	99.9	-3.5
C=CCn1c(-c2ccc(Cl)cc2)cnc1SC(C)C(N)=O (stereo not drawn)	6.5	38.8	19.4*	-7.9	95.4	-2.1
